Shiga toxin inh: inhibitors of Shiga toxin in Vero cells | Vero cells, Shiga toxin protein synthesis inhibition reporter | AID 2315 | inhibition, % at 38.7 µM | actives 9.2% (n = 290,000); in the data active = inhibition mostly above about 28%, no sharp cut-off; inactive = mostly below about 43%
CHX counter: counter-screen hit for Shiga toxin inhibitors, cycloheximide. cell reporter, cycloheximide protein synthesis inhibition counterscreen. max response, %. actives 12% (n = 300,000). AID 2314; in the data active = max response mostly above about 13%, no sharp cut-off; inactive = mostly below about 14%; note: read at 38.3 µM for the half of the compounds with a filed dose
Lassa entry inh: inhibitors of Lassa virus binding or cell entry; Lassa virus pseudotype entry inhibition, cell reporter; Potency, µM (titrated, usually from 37.9 µM), most hits filed as inhibitors; actives 1.2% (n = 300,000); calls by dose curve; tested in HEK293 cells; note: nearly all actives have a fitted effect of over 50% in size
MARV entry inh: inhibitors of Marburg virus binding or cell entry; Marburg virus pseudotyped entry inhibition, cell reporter; Potency, µM (top dose mostly 37.8 µM), most hits filed as inhibitors; actives 1.8% (n = 300,000); AID 540276; calls by dose curve; tested in HEK293 cells
A number is an active result; . = inactive; ? = inconclusive; / = not tested or not shown; + = active, no number. Sampled rows, rich in hits. Any-hit rate of the full collection: about 12%.

SMILES	Shiga toxin inh	CHX counter	Lassa entry inh	MARV entry inh
Cc1ccc(CNC(=O)c2ccc(Br)o2)cc1	.	20	.	.
Cc1nc2c(ccc3c([N+](=O)[O-])cccc32)c(C)c1C	.	37	/	/
O=C(NCC1CC1)Nc1cccs1	.	.	/	/
CC(C)CC(NC(=O)C1CCC(C)CC1)C(=O)Nc1ccc2c(c1)OCCO2 (centres undefined)	122	44	/	/
CC1(C)CC(NC(=O)C2CCC(=O)N(Cc3ccccc3F)C2)CC(C)(C)C1 (centres undefined)	58	26	.	.
Cc1cc(NC(=O)/C=C/c2cccc(Cl)c2)n(-c2nc3ccccc3[nH]2)n1	+	65.6	?	?
O=[N+]([O-])c1ccccc1Oc1ccccc1Cl	.	14.9	.	.
CC1CCCN(CC(O)CN2CCN(CC(O)CN3CCCC(C)C3)C(C)C2)C1 (centres undefined)	/	/	.	1.1µM
O=C(CCCCCn1c(=O)[nH]c2ccsc2c1=O)NCc1ccccc1	/	/	.	?
CCOC(=O)N[C@](Nc1sc2c(c1C(N)=O)CCCC2)(C(=O)OCC)C(F)(F)F	/	/	/	.
Cc1ccsc1/C=N/NC(=O)c1ccc([N+](=O)[O-])cc1	.	24.0	.	.
O=C1CCCCC1CCc1ccncc1 (centres undefined)	/	/	.	.
O=C(Cc1c(F)cccc1Cl)Nc1cccc(S(=O)(=O)NC2=NCCCCC2)c1	/	/	?	.
O=C(Cn1nnc(-c2ccc3c(c2)OCO3)n1)Nc1ccccc1C(=O)O	41	31	.	?
CC(C)Cc1cc(C(=O)Nc2sc3c(c2C#N)CCC3)no1	.	.	/	/
Cc1ccc2oc(=O)n(CCCOc3ccccc3C)c2c1	45	16	.	?
O=C(O)c1cccc(-c2ccc3c(c2)OCO3)c1	.	.	/	/
Cc1ccc2cccc(S(=O)(=O)N3CCCc4ccccc43)c2n1	.	.	/	/
COc1ccc2c(C)c(CCC(=O)NCCc3ccc(OC)c(OC)c3)c(=O)oc2c1	/	/	.	.
Cc1ccc(NC(=O)c2oc3ccccc3c2NC(=O)C2CCCO2)cc1C (centres undefined)	100	42	?	?
Cn1nnc2cc(C(=O)Nc3ccc(Cl)cc3)ccc21	.	.	/	/
CCOC(=O)Cc1csc(N)n1	.	.	.	.
Cc1ccccc1NC(=O)c1ccc(NC(=O)c2ccco2)cc1	.	27.1	.	.
Cc1ccc(CNC(=O)CSCc2ccccc2F)cc1	.	39	.	?
O=C(Cc1ccc(Cl)cc1)Nc1ccc(CN2CCCCC2)cc1	.	.	.	?
SMILES	Shiga toxin inh	CHX counter	Lassa entry inh	MARV entry inh
CC(C)Cc1cc(C(=O)NCc2ccc(Cl)cc2)no1	/	/	.	.
O=C(c1cc2c(=O)oc3ccccc3c2s1)N1CCOCC1	.	31.2	.	.
COc1ccc(-c2cn[nH]c2-c2ccc(OCc3ccccc3)cc2O)cc1	.	.	3.5µM	?
CC(=O)Nc1sc(N/N=C\c2cccc(Cl)c2)nc1-c1cccs1	.	19	.	?
COc1ccc(C(=O)N/N=C/C(Br)=C/c2ccccc2)cc1	60	31	.	.
O=C(Nc1nsc(-c2ccccc2)n1)c1cccs1	37	25	?	?
CC1=NN(c2ccccc2)C(=O)/C1=C/N(C)C	.	.	.	.
Nc1nnc(-c2ccc(Cl)c(Cl)c2)s1	.	24.8	/	/
Cc1cccn2c(=O)c(C=NCc3ccco3)c(Nc3ccc(SC(F)F)cc3)nc12	.	.	9.2µM	?
COc1cccc(CN(CC2CCCO2)C(=O)c2cc3ccccc3oc2=O)c1 (centres undefined)	77.3	43.7	/	/
COc1ccccc1NC(=S)Nc1ccccn1	.	.	.	.
O=C1C(Cl)=C(N2CCCCC2)C(=O)N1c1ccccc1	.	.	.	.
O=[N+]([O-])c1cccc(NC(=S)N2CCc3ccccc3C2)c1	79	59	/	/
Cc1ccccc1NCC(=O)N=Nc1c(O)[nH]c2ccc([N+](=O)[O-])cc12	.	.	/	/
CCOc1ccc(C(=O)CSc2nnc(C3CC3)n2C)cc1	37	14	.	.
COc1ccc(NC(=O)CCCC(=O)OCC(=O)c2cccc(OC)c2)cc1	.	.	?	.
c1ccc(-c2noc(-c3ccc4ccccc4c3)n2)cc1	104.6	54.8	?	?
Cn1c(-c2ccc(F)cc2)cnc1NCc1cc2c(cc1[N+](=O)[O-])OCO2	.	32.8	.	?
CCCN(C(=O)c1cc(S(=O)(=O)N2CCc3ccccc32)cn1C)c1ccc(OCC)cc1	/	/	.	/
C/C(=N\Nc1nc(C(C)(C)C)cs1)c1ccc(O)cc1	120.7	52.9	/	/
C=CCOc1ccc(C2C(C(=O)c3ccco3)=C(O)C(=O)N2CCCN(CC)CC)cc1 (centres undefined)	.	9.5	.	.
O=c1c2ccccc2nc(-c2ccccc2Cl)n1-c1ccc(O)cc1	.	.	?	?
Cn1c(C(=O)Nc2ccc3c(c2)OCCO3)cc2sccc21	47.4	35.6	.	.
COc1ccc(C(=O)N[C@H](C(=O)OCC(=O)NC(=O)c2cccn2C)C(C)C)cc1	.	15	?	.
COc1cccc(NC(=O)Cn2cc(C(=O)C3CCCCC3)c3ccccc32)c1	/	/	.	?
SMILES	Shiga toxin inh	CHX counter	Lassa entry inh	MARV entry inh
COc1ccc(/C=N/NC(=O)Cc2cccs2)cc1	63.8	62.5	/	/
COC(=O)c1ccccc1NC(=O)COC(=O)[C@H](C)NC(N)=O	.	.	.	.
O=C(COc1cccnc1[N+](=O)[O-])Nc1c(Cl)cccc1Cl	/	/	.	.
Cc1ccc(S(N)(=O)=O)cc1NC(=O)/C=C/c1ccc2c(c1)OCO2	.	.	.	.
CCOCCCn1c(SCc2nc3ccccc3s2)nc2ccccc2c1=O	101	87	?	7.1µM
COc1ccc(-c2nc(NC(C)=O)sc2-c2ccc(OC)cc2)cc1	.	.	.	.
O=[N+]([O-])c1cccc(-c2noc(COc3ccccc3)n2)c1	.	27	.	?
CCN(Cc1ccccc1)C(=O)CCS(=O)(=O)c1ccc2c(c1)n(C)c(=O)c(=O)n2C	.	.	/	/
Cc1cc(C)c(NC(=O)CN)c(C)c1	.	.	.	?
O=C(CNC(=O)c1ccc(Cl)cc1Cl)OCc1nnc(-c2ccccc2Br)o1	/	/	.	.
Cc1ccc2[nH]c3c(c2c1)CCCC3NC(=O)CCl (centres undefined)	/	.	8.9µM	5.6µM
CCOc1cc2sc(N3CCC(C(=O)Nc4ccc(C)cc4)CC3)nc2cc1Br	148.8	55.0	/	?
Cc1ccc(S(=O)(=O)NNC(=S)Nc2ccc(Cl)cc2)cc1	.	.	.	.
CCOC(=O)C1CCCN(C(=O)CSc2ccc(Br)cc2)C1 (centres undefined)	64.6	42.3	?	.
OCCCCNCc1ccc(OCc2ccccc2)cc1	.	14	.	?
CCOc1ccc(NC(=O)COC(=O)Cc2ccsc2)cc1	/	/	.	.
N/C(=N\OC(=O)c1ccc2c(c1)OCO2)c1ccc([N+](=O)[O-])cc1	.	.	.	.
S=C(Nc1ccccc1)Nc1ccc(Br)cc1	.	15	/	/

Source: PubChem BioAssay (National Center for Advancing Translational Sciences (NCATS))
